The target in experiment [1] is 6-phosphogluconate dehydrogenase, decarboxylating (Homo sapiens) (UniProt P52209). Briefly: 6PGD enzyme inhibitors, primary screen, biochemical, human, recombinant enzyme, NADPH absorbance (AID 1159550). The following applies: recombinant 6PGD, NADPH absorbance 341 nm; at 10 µM; stronger effect = higher value.
A short description of experiment [2]: stimulators of nuclear beta-catenin in C2C12, primary screen, imaging, WNT3A-conditioned medium, mouse C2C12, NPC library (AID 1117326; in the data active means nuclear beta-catenin stimulation mostly above about 4.2%, no sharp cut-off; inactive means mostly below about 10%). The following applies: stronger effect = higher value.
Experiment [3] is described as follows: stimulators of insulin release from INS-1E, primary screen, cell-based, 5 mM glucose, NPC library (AID 1117329;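 active means compound raises insulin release from rat beta cells at 5 mM glucose, no numeric limit stated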). The settings on record: rat INS-1E insulin secretion, at 10 µM, stronger effect = higher value.
Experiment [4] in a line: glucagon-like peptide 1 release enhancers, primary assay, NCI-H716 cell line, NPC library (AID 1117341;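 active means compound raises GLP1 secretion from the human gut endocrine cells, with no numeric limit stated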). The settings on record: NCI-H716 cells, at 10 µM, stronger effect = higher value.
The nature of experiment [5]: growth inhibition of GSK3B-pretreated HCT116 cells – cell-based, CellTiter-Glo, 0.2 to 20 µM (AID 1117336;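 active means compounds lowering colon cancer cell viability after pretreatment blocking the GSK3B kinase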). The settings on record: HCT116 viability after GSK3B inhibitor, at 20 µM, stronger effect = higher value. (ATP-based viability assays read luminescence as a measure of living cells.)
A short description of experiment [6]: HCT116 colon cancer cell growth inhibition, primary screen, CellTiter-Glo luminescence, NPC library (AID 1117342;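 active means compounds that lower survival of HCT116 colon cancer cells in the luminescence readout, no numeric limit stated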). The following applies: at 20 µM (top of the series).
Experiment [7] can be described thus: CellTiter-Glo luminescent readout of SW480 viability loss, NPC library primary (AID 1117343;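 active means compounds that lower viability of the colon cancer cells in the luminescence readout, with no numeric limit stated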). The settings on record: CellTiter-Glo luminescence; at 20 µM (top of the series).
Experiment [8] can be described thus: decreased DLD-1 cellular survival, CellTiter-Glo luminescent readout, NPC compound collection, primary HTS (AID 1117346;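 active means compounds that lower survival of DLD-1 colon cancer cells in the luminescence readout, no cutoff given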). The following applies: DLD-1 viability, CellTiter-Glo luminescence; at 20 µM (top of the series).
The subject of experiment [9] is Aerobactin synthetase IucA (Klebsiella pneumoniae, hypervirulent). Briefly: IucA enzyme inhibition, biochemical, LOPAC library, absorbance readout (AID 1346212; call rule not given here;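 further: 100% = no compound wells and 0% = no enzyme wells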). The settings on record: IucA enzyme assay, absorbance (OD) readout; stronger effect = lower value;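 tested at 8 µM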.
Experiment [10] in a line: sensitizers of A549 cells to miR-34 induction, primary screen, imaging, A549 dox-inducible miR-34, nuclei and caspase counts (AID 1347080;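 active means compounds whose cell count with miR-34 switched on is under 0.7 times the count with it off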). The following applies: A549 miR-34 inducible, Hoechst nuclei count, 48 h.
The nature of experiment [11]: viability rescue of complex I mutant cybrids, primary screen, cell-based, galactose medium, ATP luminescence (AID 1645843;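 active means z-score of at least 1.8 in each of two replicates, scored against plate mean and spread of sample wells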;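 further: positive z means more ATP and so rescue of galactose-driven cybrid death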). The settings on record: complex I mutant cybrid cells, 72 h, stronger effect = higher value.
The nature of experiment [12]: inhibition of endothelial tube formation, primary screen, imaging, VEGF stimulated, CD31 staining, tube area, NPC library (AID 1117340;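 active means compound that reduces growth-factor-driven endothelial tube area in a mixed cell culture, no cutoff stated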). The settings on record: VEGF-stimulated ADSC/ECFC co-culture, at 10 µM, stronger effect = higher value.
Experiment [13] can be described thus: survival rescue of mitochondrial mutant cells in low glucose, primary screen, MELAS cybrids, Rieske KO mouse fibroblasts, CellTiter-Glo (AID 1508586;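 active means mean z-score across replicates of 1.96 or higher in either the MELAS or the Rieske mutant cell line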;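 further: z relative to plate mean and SD of compound and empty wells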).
Setting [14] is: measured here: relative caspase fold change +Dox/-Dox.
[15] abbreviates: measured here: total cells with miR-34 induction, stronger effect = lower value.
Setting [16] is: measured here: total cells without miR-34 induction.

The structures appear in SMILES notation. Active and inactive are the calls of the source.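 How the source made its calls, unless noted: active means at least 20% inhibition of 6-phosphogluconate dehydrogenase activity; inactive means the rest.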

Sequence of 6-phosphogluconate dehydrogenase, decarboxylating (Homo sapiens) (P52209 whole entry, looked up): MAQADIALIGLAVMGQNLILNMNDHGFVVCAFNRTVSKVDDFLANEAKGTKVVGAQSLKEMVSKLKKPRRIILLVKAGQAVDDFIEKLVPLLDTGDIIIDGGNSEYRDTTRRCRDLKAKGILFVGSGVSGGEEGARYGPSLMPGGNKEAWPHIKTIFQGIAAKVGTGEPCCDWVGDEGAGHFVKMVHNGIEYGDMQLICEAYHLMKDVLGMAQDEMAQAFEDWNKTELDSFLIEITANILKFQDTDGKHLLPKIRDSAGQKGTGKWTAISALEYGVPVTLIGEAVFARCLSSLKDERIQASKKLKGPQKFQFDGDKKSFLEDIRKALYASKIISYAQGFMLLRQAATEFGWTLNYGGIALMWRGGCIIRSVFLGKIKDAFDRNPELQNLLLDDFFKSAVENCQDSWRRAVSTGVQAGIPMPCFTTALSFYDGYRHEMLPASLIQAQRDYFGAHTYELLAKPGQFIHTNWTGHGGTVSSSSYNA

For `CCC1C2CC3C4N(C)c5ccccc5C45CC(C2C5O)N3C1O` (stereo not drawn), in experiment [1], the inhibition – broadly, the relative decrease from the control value, in per cent – was 6.73% (inactive).

As to `COC1C(O)C(O[C@H]2CC[C@]3(C=O)C4C(OC(C)=O)C[C@]5(C)[C@@H](C6=CC(=O)OC6)CC[C@]5(O)C4CC[C@]3(O)C2)OC(C)C1OC(C)=O` (stereo partly drawn), the inhibition in experiment [1] was 10.3% (inactive).

As for `C[C@]12CC[C@H](O)C[C@H]1CC[C@@H]1[C@@H]2[C@H](O)C[C@]2(C)[C@@H](C3=CC(=O)OC3)CC[C@]12O`, in experiment [1], the inhibition was 11.1% (inactive).

For the compound `COc1cc2c(cc1OC)C(=O)c1ccc(OC)c(OC)c1OCC(=O)C2`, the inhibition in experiment [1] is -4.44% (inactive).

On to `CCCC(C)C1(CC)C(=O)NC(=S)NC1=O` (stereo not drawn), for which the inhibition in experiment [1] was -1.13% (inactive).

Consider `ClC1=C(Cl)C2(Cl)C3C(Cl)C=CC3C1(Cl)C2(Cl)Cl` (stereo not drawn), for which the inhibition in experiment [1] was 0.441% (inactive).

With `CCOP(=S)(OCC)SCSCC`, the inhibition in [1] was 7.84% (inactive).

For `C=C1C([C@]2(C)C(CC(=O)OC)[C@@](C)(COC(C)=O)OC(=O)C[C@@H]2OC(C)=O)[C@@H](OC=O)[C@H](OC(=O)C(OC(C)=O)C(C)CC)[C@@]2(C)[C@H](c3ccoc3)CC(=O)C12O` (stereo partly drawn), the inhibition in experiment [1] is -6.98% (inactive).

On to `O=C(NC(=O)c1c(F)cccc1F)Nc1ccc(Cl)c(Oc2ncc(C(F)(F)F)cc2Cl)c1`, for which the nuclear beta-catenin stimulation in [2] (at 10 µM) was 1.2% (inactive); in experiment [2] (stimulation, at 2 µM) it was -0.3%. Also, the insulin secretion stimulation in [3] was 0.25% (inactive). Also, in [4], the GLP1 secretion stimulation is -8.7% (inactive).

`COc1ccc2c(c1OC)C(=O)O[C@H]2[C@@H]1c2cc3c(cc2CCN1C)OCO3`: the nuclear beta-catenin stimulation in [2] (at 10 µM) was -0.8% (inactive); in experiment [2] (stimulation, at 2 µM), 7.9%. Also, the viability decrease in experiment [5] was 19.2% (inactive). Also, the inhibition of viability in experiment [6] was 19.8% (inactive). Moreover, the viability decrease (inhibition) in [7] was 3.5% (inactive); in [8], -6.5% (inactive). Moreover, the inhibition in experiment [1] was -1.62% (inactive). For the same compound, the remaining activity – broadly, the signal under treatment as a percentage of the control signal – in experiment [9] was 110% (inactive). The fold change was 0.977 (inactive) in experiment [10] (stronger effect = lower value) and 1.1 in [10] (setting [14]). The cell count in experiment [10] (setting [15]) worked out at 10700; in experiment [10] (setting [16]), 10900. Also, in experiment [11], the z-score is 0.055 (inactive).

Regarding `CC(C)(C)c1ccc(O)cc1`, in experiment [3], the insulin secretion stimulation is 0% (inactive). Also, the viability decrease in [5] is -1.5% (inactive). Moreover, the tube area decrease in experiment [12] is -21.2% (inactive). In experiment [4], the GLP1 secretion stimulation is 3.8% (inactive). In addition, the inhibition of viability in experiment [6] is 7.9% (inactive). Moreover, the figures for the viability decrease (inhibition) in experiment [7] and in experiment [8] were 15.7% (inactive) and 4.65% (inactive), respectively.

For `CC(=O)O[C@H]1CC[C@@]2(C)[C@@H](CC[C@@H]3[C@@H]2CC[C@]2(C)C(=O)CC[C@@H]32)C1`, the inhibition in experiment [1] is 0.969% (inactive).

As to `CC(C)=CCC[C@]1(C)C=Cc2c(O)c3c(c(CC=C(C)C)c2O1)O[C@]12C(=C[C@@H]4C[C@H]1C(C)(C)O[C@@]2(C/C=C(/C)C(N)=O)C4=O)C3=O`, in experiment [1], the inhibition is -5.75% (inactive).

For `C[C@H]1CC[C@]2(NC1)O[C@H]1C[C@H]3[C@@H]4CC[C@H]5C[C@@H](O[C@@H]6O[C@H](CO)[C@H](O[C@@H]7O[C@H](CO)[C@@H](O)[C@H](O[C@@H]8OC[C@@H](O)[C@H](O)[C@H]8O)[C@H]7O[C@@H]7O[C@H](CO)[C@@H](O)[C@H](O)[C@H]7O)[C@H](O)[C@H]6O)CC[C@]5(C)[C@H]4CC[C@]3(C)[C@H]1[C@@H]2C`, the inhibition in [1] was 1.84% (inactive).

`ClC1=C(Cl)C2(Cl)C(CBr)CC1(Cl)C2(Cl)Cl` (stereo not drawn): the nuclear beta-catenin stimulation in experiment [2] (at 10 µM) was 1.7% (inactive); in [2] (stimulation, at 2 µM), 5.3%. In experiment [3], the insulin secretion stimulation was 0.2% (inactive). The GLP1 secretion stimulation in [4] was 16.3% (inactive).

For the compound `c1ccc2c(c1)Sc1ccccc1N2CC1CN2CCC1CC2` (stereo not drawn), the nuclear beta-catenin stimulation in [2] (at 10 µM) is 50.9% (active); in experiment [2] (stimulation, at 2 µM), -0.7%. Besides, the insulin secretion stimulation in experiment [3] is 11.5% (inactive). The GLP1 secretion stimulation in [4] was 26.8% (active). The fold change was 0.854 (inactive) in experiment [10] (stronger effect = lower value) and 0.648 in experiment [10] (setting [14]). The cell count in experiment [10] (setting [15]) is 6390; in experiment [10] (setting [16]), 7490. Also, the z-score in experiment [13] (MELAS cybrid survival, CellTiter-Glo 48 h, stronger effect = higher value) was -0.772 (inactive); in [13] (Rieske KO mouse fibroblast survival, CellTiter-Glo 72 h), -0.213; in [11] it was -2.58 (inactive).

For `C=CCN1CC[C@]23CCCC[C@H]2[C@H]1Cc1ccc(O)cc13`, the nuclear beta-catenin stimulation in [2] (at 10 µM) is 3.5% (inactive); in [2] (stimulation, at 2 µM), 0.3%. Besides, the insulin secretion stimulation in [3] was 12.2% (inactive). Further, the GLP1 secretion stimulation in experiment [4] is 8.3% (inactive). Further, the remaining activity in experiment [9] was 94.8% (inactive).

Take `Fc1cc(Br)ccc1CBr`: the nuclear beta-catenin stimulation in [2] (at 10 µM) was -0.7% (inactive); in [2] (stimulation, at 2 µM), 13%. Besides, the viability decrease in experiment [5] is 3.1% (inactive). Besides, the tube area decrease in [12] was -4.2% (inactive). Besides, in [6], the inhibition of viability was -1.5% (inactive). Besides, the viability decrease (inhibition) is 5.9% (inactive) in experiment [7] and 9.1% (inactive) in [8].

Take `C[C@@H]1CC[C@@]2(OC1)O[C@H]1[C@@H](O)[C@H]3[C@@H]4CC[C@H]5C[C@@H](O[C@@H]6O[C@H](CO)[C@H](O[C@@H]7O[C@H](CO)C(O)[C@H](O[C@@H]8OC[C@@H](O)[C@H](O)[C@H]8O)[C@H]7O[C@@H]7O[C@H](CO)[C@H](O)[C@H](O[C@@H]8O[C@H](CO)[C@@H](O)[C@H](O)[C@H]8O)[C@H]7O)[C@H](O)[C@H]6O)[C@H](O)C[C@]5(C)[C@H]4CC[C@]3(C)[C@H]1[C@@H]2C` (stereo partly drawn): in [1], the inhibition was -7.91% (inactive).
